Many of the other results were omitted from the sample, so the strongest signals are more common in it than they were.
Tests used:
Experiment in all cases: glycan array binding signal (z-score within array); higher = stronger binding
Conditions in all cases: glycan notation: IUPAC condensed, linker removed
[1] = biological target: GlcNAc(b1-3)Gal(b1-4)GlcNAc(b1-2)Man(a1-3)[GlcNAc(b1-3)Gal(b1-4)GlcNAc(b1-2)Man(a1-6)]Man(b1-4)GlcNAc(b1-4)GlcNAc
How it was run: (§1)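 Glycan array binding is given as a within-array Z-score, which can be read as non-binding when negative. The arrays, 3228 of them, came from the Consortium for Functional Glycomics database and were retained only where the protein sequence was available. Z-scores were averaged across arrays of the same protein sequence at different concentrations or buffers and across linkers.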

[2] = biological target: GlcNAc(b1-3)Gal(b1-4)GlcNAc(b1-3)Gal(b1-4)GlcNAc(b1-2)Man(a1-3)[GlcNAc(b1-3)Gal(b1-4)GlcNAc(b1-3)Gal(b1-4)GlcNAc(b1-2)Man(a1-6)]Man(b1-4)GlcNAc(b1-4)GlcNAc
How it was run: as §1

[3] = biological target: GlcNAc(b1-3)Gal(b1-4)GlcNAc(b1-6)[Gal(b1-3)]GalNAc
How it was run: as §1

[4] = biological target: GlcNAc(b1-3)Gal(b1-4)GlcNAc(b1-6)[GlcNAc(b1-3)Gal(b1-3)]GalNAc
How it was run: as §1

GlcNAc(b1-3)Man = biological target: GlcNAc(b1-3)Man
How it was run: as §1

[5] = biological target: GlcNAc(b1-4)GlcNAc(b1-4)GlcNAc(b1-4)GlcNAc(b1-4)GlcNAc(b1-4)GlcNAc
How it was run: as §1

[6] = biological target: GlcNAc6S(b1-3)Gal(b1-4)GlcNAc
How it was run: as §1

[7] = biological target: Man(a1-2)Man(a1-6)[Man(a1-3)]Man(a1-6)[Man(a1-2)Man(a1-2)Man(a1-3)]Man(b1-4)GlcNAc(b1-4)GlcNAc
How it was run: as §1

Man(b1-4)GlcNAc = biological target: Man(b1-4)GlcNAc
How it was run: as §1

Neu5Ac(a2-3)Gal = biological target: Neu5Ac(a2-3)Gal
How it was run: as §1

[8] = biological target: Neu5Ac(a2-3)Gal(b1-3)GalNAc6S
How it was run: as §1

[9] = biological target: Neu5Ac(a2-3)Gal(b1-3)GlcNAc(b1-2)[Neu5Ac(a2-3)Gal(b1-3)GlcNAc(b1-4)]Man(a1-6)[Neu5Ac(a2-3)Gal(b1-3)GlcNAc(b1-2)Man(a1-3)]Man(b1-4)GlcNAc(b1-4)GlcNAc
How it was run: as §1

[10] = biological target: Neu5Ac(a2-3)Gal(b1-3)GlcNAc(b1-3)Gal(b1-3)GlcNAc
How it was run: as §1

[11] = biological target: Neu5Ac(a2-3)Gal(b1-3)GlcNAc(b1-6)GalNAc
How it was run: as §1

[12] = biological target: Neu5Ac(a2-3)Gal(b1-3)[Fuc(a1-4)]GlcNAc(b1-3)Gal(b1-4)[Fuc(a1-3)]GlcNAc
How it was run: as §1

Neu5Ac(a2-3)Gal(b1-4)Glc = biological target: Neu5Ac(a2-3)Gal(b1-4)Glc
How it was run: as §1

[13] = biological target: Neu5Ac(a2-3)Gal(b1-4)GlcNAc(b1-2)[Neu5Ac(a2-3)Gal(b1-4)GlcNAc(b1-4)]Man(a1-3)[GlcNAc(b1-4)][Neu5Ac(a2-3)Gal(b1-4)GlcNAc(b1-4)Man(a1-6)]Man(b1-4)GlcNAc(b1-4)GlcNAc
How it was run: as §1

[14] = biological target: Neu5Ac(a2-3)Gal(b1-4)GlcNAc(b1-6)[Neu5Ac(a2-3)Gal(b1-3)]GalNAc
How it was run: as §1

[15] = biological target: Neu5Ac(a2-3)Gal(b1-4)[Fuc(a1-3)]GlcNAc(b1-3)Gal(b1-4)GlcNAc
How it was run: as §1

[16] = biological target: Neu5Ac(a2-3)Gal(b1-4)[Fuc(a1-3)]GlcNAc(b1-3)Gal(b1-4)[Fuc(a1-3)]GlcNAc(b1-3)Gal(b1-4)[Fuc(a1-3)]GlcNAc
How it was run: as §1

[17] = biological target: Neu5Ac(a2-3)Gal(b1-4)[Fuc(a1-3)]GlcNAc(b1-3)GalNAc
How it was run: as §1

[18] = biological target: Neu5Ac(a2-6)Gal(b1-3)GlcNAc(b1-3)[Gal(b1-4)GlcNAc(b1-6)]Gal(b1-4)Glc
How it was run: as §1

[19] = biological target: Neu5Ac(a2-6)Gal(b1-4)GlcNAc(b1-2)Man(a1-6)[Gal(b1-4)GlcNAc(b1-2)Man(a1-3)]Man(b1-4)GlcNAc(b1-4)GlcNAc
How it was run: as §1

[20] = biological target: Neu5Ac(a2-6)Gal(b1-4)GlcNAc(b1-3)Gal(b1-4)GlcNAc(b1-3)Gal(b1-4)GlcNAc
How it was run: as §1

[21] = biological target: Neu5Ac(a2-6)Gal(b1-4)GlcNAc(b1-3)Gal(b1-4)[Fuc(a1-3)]GlcNAc(b1-3)Gal(b1-4)[Fuc(a1-3)]GlcNAc
How it was run: as §1

[22] = biological target: Neu5Ac(a2-8)Neu5Ac(a2-8)Neu5Ac(a2-3)[GalNAc(b1-4)]Gal(b1-4)Glc
How it was run: as §1

[23] = biological target: Neu5Ac(a2-8)Neu5Ac(a2-8)Neu5Ac(a2-8)Neu5Ac(a2-3)[GalNAc(b1-4)]Gal(b1-4)Glc
How it was run: as §1

[24] = biological target: Neu5Ac(a2-8)Neu5Gc(a2-3)Gal(b1-4)GlcNAc
How it was run: as §1

[25] = biological target: Neu5Gc(a2-3)Gal(b1-3)GlcNAc
How it was run: as §1

B1: LF82 (Escherichia coli) (protein)
chain: ADWGPCRTASGDPFIFVTSFTKNIQNPTDNVTGQTYPDFYQWALGDKYSGVCECPSPNPTEARPTLYKTESTLAAGHNSTYFKITNNLEVSTRVYIANVGNVQVPFINKSNSQPGRECDQPTFGWTTGSKGQLSLYIAKPFVGEQNIPQTIIVSVFGTKKENVYSSVPISQVLLSGKVTVTQGCELAAGTSLDIDFGEYQAHDFKGRTGQPPQNVQKIQKELTFNCTNISDGVHIYLSLEGTPNAAYPSAISLGNADVGAVIEDGKGNILKPNDSNSLLEMNPGSLYEYVKRKVTTTITAYPVSTTGKLPAAGDYSGVATMHVELDGGGGGGGGGGATTDLGAKGTLKFSLKISQGHHHHHH
glycan array binding signal (z-score) [1]: -0.713
glycan array binding signal (z-score) [2]: 1.79
glycan array binding signal (z-score) [3]: -0.509
glycan array binding signal (z-score) [4]: 0.416
glycan array binding signal (z-score) (GlcNAc(b1-3)Man): 0.644
glycan array binding signal (z-score) [5]: -1.17
glycan array binding signal (z-score) [6]: -0.173
glycan array binding signal (z-score) [7]: 0.244
glycan array binding signal (z-score) (Man(b1-4)GlcNAc): 0.456
glycan array binding signal (z-score) (Neu5Ac(a2-3)Gal): 0.191
glycan array binding signal (z-score) [8]: 0.435
glycan array binding signal (z-score) [9]: 4.88
glycan array binding signal (z-score) [10]: -0.469
glycan array binding signal (z-score) [11]: -0.373
glycan array binding signal (z-score) [12]: -0.501
glycan array binding signal (z-score) (Neu5Ac(a2-3)Gal(b1-4)Glc): 0.503
glycan array binding signal (z-score) [13]: 2.08
glycan array binding signal (z-score) [14]: -0.112
glycan array binding signal (z-score) [15]: 0.281
glycan array binding signal (z-score) [16]: 0.12
glycan array binding signal (z-score) [17]: 0.56
glycan array binding signal (z-score) [18]: 2.17
glycan array binding signal (z-score) [19]: 0.283
glycan array binding signal (z-score) [20]: 0.668
glycan array binding signal (z-score) [21]: 0.159
glycan array binding signal (z-score) [22]: -0.553
glycan array binding signal (z-score) [23]: 2.59
glycan array binding signal (z-score) [24]: -0.211
glycan array binding signal (z-score) [25]: 3.85
